Reference: PubChem BioAssay (NCATS)
Results filed as inconclusive are left out. The source made the active and inactive calls. Unless noted, calls follow the shape of the dose curve; as a rule, active = well fitted curve in the direction sought with a large enough effect; inconclusive = small, poorly fitted or top-dose-only effect, or another doubt; inactive = no such curve, though single readings can be large; an effect the other way counts as inactive or inconclusive.

Tests used:
[1] = Primary qHTS for inhibitors of nuclear receptor binding SET domain protein 2 (NSD2) in an isogenic RCH-ACV NSD2 p.E1099K mutant (9B) (AID 1645876); also: % is scaled to controls: 0 for no effect and ±100 for the full control effect; nearly all actives have a fitted effect of over 70% in size
[2] = Primary qHTS for inhibitors of nuclear receptor binding SET domain protein 2 (NSD2) in an RCH-ACV wild type WT cells (2C) (AID 1645877); also: % is scaled to controls: 0 for no effect and ±100 for the full control effect; nearly all actives have a fitted effect of over 70% in size
[3] = target: Phospholipid hydroperoxide glutathione peroxidase GPX4 (Homo sapiens) (UniProt P36969); assay: Primary qHTS Assay for Inhibitors of Recombinant Selenoprotein Glutathione Peroxidase 4 (GPX4) (AID 1845192); settings: outcome: dose series up to 50 µM unless noted; also: % is scaled to controls: 0 for no effect and ±100 for the full control effect; nearly all actives have a fitted effect of over 65% in size
Chain of Phospholipid hydroperoxide glutathione peroxidase GPX4 (Homo sapiens) (P36969 whole entry, looked up): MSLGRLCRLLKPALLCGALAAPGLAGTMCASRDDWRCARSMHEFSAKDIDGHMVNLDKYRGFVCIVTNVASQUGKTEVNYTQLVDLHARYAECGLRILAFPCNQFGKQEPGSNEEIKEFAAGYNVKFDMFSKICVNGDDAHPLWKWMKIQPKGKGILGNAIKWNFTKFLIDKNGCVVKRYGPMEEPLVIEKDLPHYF
Outline: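 qHTS, GR-coupled: GPX4 200 nM + cpd 30 min RT → GSH 1 mM, NADPH 0.5 mM, GR 100 nM → CHP 0.5 mM start; fluor 340/450 at t0 and t15 min; no-enzyme wells as control.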

[4] = qHTS drug screen for cell cycle checkpoint inhibitors in PARPi-resistant BRCA-mutant ovarian cancer cell lines. (AID 1963452; calls by dose curve); settings: PEO1/OlaR viability, CellTiter-Glo luminescence, 96 h, stronger effect = lower value
Outline: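 PEO1, PEO4 and PEO1/OlaR ovarian cancer cells, 600 per well, exposed 96 h at 37C to a dilution series. Viability read by CellTiter-Glo luminescence, normalized to DMSO and empty wells; activity summarized as Z-AUC.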

[5] = qHTS profiling for inhibitors of Plasmodium falciparum proliferation (AID 504749);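 also: 0% = DMSO vehicle and full inhibition = artemisinin control; nearly all actives have a fitted effect of over 60% in size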; settings: P. falciparum in erythrocytes, SYBR Green DNA, 72 h; at 28.7 µM (top of the series); parasite line A
Outline: (§1)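 Fluorescence of SYBR Green-bound parasite DNA, read at 485/535 nm, served as the growth measure. Infected erythrocytes were cultured with compound 72 h; artemisinin (0.29 uM) and DMSO wells defined the normalization range.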

[6] = system: 7G8; assay: as above; settings: P. falciparum in erythrocytes, SYBR Green DNA, 72 h; series mostly up to 28.7 µM
Outline: as §1

[7] = system: AA1029; assay: as above; settings: P. falciparum in erythrocytes, SYBR Green DNA, 72 h; series mostly up to 28.7 µM
Outline: as §1

[8] = system: AS120; assay: as above; settings: P. falciparum in erythrocytes, SYBR Green DNA, 72 h; series mostly up to 28.7 µM
Outline: as §1

[9] = system: ATS189; assay: as above; settings: P. falciparum in erythrocytes, SYBR Green DNA, 72 h; series mostly up to 28.7 µM
Outline: as §1

[10] = system: ATS95; assay: as above; settings: P. falciparum in erythrocytes, SYBR Green DNA, 72 h; series mostly up to 28.7 µM
Outline: as §1

[11] = system: C2A; assay: as above; settings: P. falciparum in erythrocytes, SYBR Green DNA, 72 h; series mostly up to 28.7 µM
Outline: as §1

[12] = system: CP185; assay: as above; settings: P. falciparum in erythrocytes, SYBR Green DNA, 72 h; series mostly up to 28.7 µM
Outline: as §1

[13] = system: CP191; assay: as above; settings: P. falciparum in erythrocytes, SYBR Green DNA, 72 h; series mostly up to 28.7 µM
Outline: as §1

[14] = system: CP192; assay: as above; settings: P. falciparum in erythrocytes, SYBR Green DNA, 72 h; series mostly up to 28.7 µM
Outline: as §1

[15] = system: CP194; assay: as above; settings: P. falciparum in erythrocytes, SYBR Green DNA, 72 h; series mostly up to 28.7 µM
Outline: as §1

[16] = system: CP201; assay: as above; settings: P. falciparum in erythrocytes, SYBR Green DNA, 72 h; series mostly up to 28.7 µM
Outline: as §1

[17] = system: CP203; assay: as above; settings: P. falciparum in erythrocytes, SYBR Green DNA, 72 h; series mostly up to 28.7 µM
Outline: as §1

[18] = system: CP211; assay: as above; settings: P. falciparum in erythrocytes, SYBR Green DNA, 72 h; series mostly up to 28.7 µM
Outline: as §1

[19] = system: CP217; assay: as above; settings: P. falciparum in erythrocytes, SYBR Green DNA, 72 h; series mostly up to 28.7 µM
Outline: as §1

[20] = system: CP237; assay: as above; settings: P. falciparum in erythrocytes, SYBR Green DNA, 72 h; series mostly up to 28.7 µM
Outline: as §1

[21] = system: CP238; assay: as above; settings: P. falciparum in erythrocytes, SYBR Green DNA, 72 h; series mostly up to 28.7 µM
Outline: as §1

[22] = system: CP247; assay: as above; settings: P. falciparum in erythrocytes, SYBR Green DNA, 72 h; series mostly up to 28.7 µM
Outline: as §1

[23] = system: CP250; assay: as above; settings: P. falciparum in erythrocytes, SYBR Green DNA, 72 h; series mostly up to 28.7 µM
Outline: as §1

[24] = system: CP252; assay: as above; settings: P. falciparum in erythrocytes, SYBR Green DNA, 72 h; series mostly up to 28.7 µM
Outline: as §1

[25] = system: CP256; assay: as above; settings: P. falciparum in erythrocytes, SYBR Green DNA, 72 h; series mostly up to 28.7 µM
Outline: as §1

[26] = system: CP260; assay: as above; settings: P. falciparum in erythrocytes, SYBR Green DNA, 72 h; series mostly up to 28.7 µM
Outline: as §1

[27] = system: CP262; assay: as above; settings: P. falciparum in erythrocytes, SYBR Green DNA, 72 h; series mostly up to 28.7 µM
Outline: as §1

[28] = system: CP265; assay: as above; settings: P. falciparum in erythrocytes, SYBR Green DNA, 72 h; series mostly up to 28.7 µM
Outline: as §1

[29] = system: CP266; assay: as above; settings: P. falciparum in erythrocytes, SYBR Green DNA, 72 h; series mostly up to 28.7 µM
Outline: as §1

[30] = system: CP268; assay: as above; settings: P. falciparum in erythrocytes, SYBR Green DNA, 72 h; series mostly up to 28.7 µM
Outline: as §1

[31] = system: CP269; assay: as above; settings: P. falciparum in erythrocytes, SYBR Green DNA, 72 h; series mostly up to 28.7 µM
Outline: as §1

[32] = system: CP286; assay: as above; settings: P. falciparum in erythrocytes, SYBR Green DNA, 72 h; series mostly up to 28.7 µM
Outline: as §1

[33] = system: CP291; assay: as above; settings: P. falciparum in erythrocytes, SYBR Green DNA, 72 h; series mostly up to 28.7 µM
Outline: as §1

[34] = system: CP297; assay: as above; settings: P. falciparum in erythrocytes, SYBR Green DNA, 72 h; series mostly up to 28.7 µM
Outline: as §1

[35] = system: CP305; assay: as above; settings: P. falciparum in erythrocytes, SYBR Green DNA, 72 h; series mostly up to 28.7 µM
Outline: as §1

[36] = system: CP315; assay: as above; settings: P. falciparum in erythrocytes, SYBR Green DNA, 72 h; series mostly up to 28.7 µM
Outline: as §1

[37] = system: CP325; assay: as above; settings: P. falciparum in erythrocytes, SYBR Green DNA, 72 h; series mostly up to 28.7 µM
Outline: as §1

[38] = system: CP329; assay: as above; settings: P. falciparum in erythrocytes, SYBR Green DNA, 72 h; series mostly up to 28.7 µM
Outline: as §1

[39] = system: DFO2036; assay: as above; settings: P. falciparum in erythrocytes, SYBR Green DNA, 72 h; series mostly up to 28.7 µM
Outline: as §1

[40] = system: DIV14; assay: as above; settings: P. falciparum in erythrocytes, SYBR Green DNA, 72 h; series mostly up to 28.7 µM
Outline: as §1

[41] = system: DIV30; assay: as above; settings: P. falciparum in erythrocytes, SYBR Green DNA, 72 h; series mostly up to 28.7 µM
Outline: as §1

[42] = system: Dd2; assay: as above; settings: P. falciparum in erythrocytes, SYBR Green DNA, 72 h; series mostly up to 28.7 µM
Outline: as §1

[43] = system: ECU; assay: as above; settings: P. falciparum in erythrocytes, SYBR Green DNA, 72 h; series mostly up to 28.7 µM
Outline: as §1

[44] = system: FAB9; assay: as above; settings: P. falciparum in erythrocytes, SYBR Green DNA, 72 h; series mostly up to 28.7 µM
Outline: as §1

[45] = system: GB4; assay: as above; settings: P. falciparum in erythrocytes, SYBR Green DNA, 72 h; series mostly up to 28.7 µM
Outline: as §1

[46] = system: HB3; assay: as above; settings: P. falciparum in erythrocytes, SYBR Green DNA, 72 h; series mostly up to 28.7 µM
Outline: as §1

[47] = system: ICS; assay: as above; settings: P. falciparum in erythrocytes, SYBR Green DNA, 72 h; series mostly up to 28.7 µM
Outline: as §1

[48] = system: JCK; assay: as above; settings: P. falciparum in erythrocytes, SYBR Green DNA, 72 h; series mostly up to 28.7 µM
Outline: as §1

[49] = system: N140; assay: as above; settings: P. falciparum in erythrocytes, SYBR Green DNA, 72 h; series mostly up to 28.7 µM
Outline: as §1

[50] = system: P93_24; assay: as above; settings: P. falciparum in erythrocytes, SYBR Green DNA, 72 h; series mostly up to 28.7 µM
Outline: as §1

[51] = system: P94_40; assay: as above; settings: P. falciparum in erythrocytes, SYBR Green DNA, 72 h; series mostly up to 28.7 µM
Outline: as §1

[52] = system: PAD; assay: as above; settings: P. falciparum in erythrocytes, SYBR Green DNA, 72 h; series mostly up to 28.7 µM
Outline: as §1

[53] = system: PC15; assay: as above; settings: P. falciparum in erythrocytes, SYBR Green DNA, 72 h; series mostly up to 28.7 µM
Outline: as §1

[54] = system: PC26; assay: as above; settings: P. falciparum in erythrocytes, SYBR Green DNA, 72 h; series mostly up to 28.7 µM
Outline: as §1

[55] = system: PC49; assay: as above; settings: P. falciparum in erythrocytes, SYBR Green DNA, 72 h; series mostly up to 28.7 µM
Outline: as §1

[56] = system: SC27B; assay: as above; settings: P. falciparum in erythrocytes, SYBR Green DNA, 72 h; series mostly up to 28.7 µM
Outline: as §1

[57] = system: TAB109; assay: as above; settings: P. falciparum in erythrocytes, SYBR Green DNA, 72 h; series mostly up to 28.7 µM
Outline: as §1

[58] = system: TAB113; assay: as above; settings: P. falciparum in erythrocytes, SYBR Green DNA, 72 h; series mostly up to 28.7 µM
Outline: as §1

[59] = system: TAB165; assay: as above; settings: P. falciparum in erythrocytes, SYBR Green DNA, 72 h; series mostly up to 28.7 µM
Outline: as §1

[60] = system: W2; assay: as above; settings: P. falciparum in erythrocytes, SYBR Green DNA, 72 h; series mostly up to 28.7 µM
Outline: as §1

[61] = target: Nuclear receptor subfamily 1 group I member 2 (Rattus norvegicus) (UniProt Q9R1A7); assay: qHTS assay for small molecule activators of the rat pregnane X receptor (rPXR) signaling pathway (AID 651751; call rule not given here; also: 0% is about no effect); settings: rPXR reporter cells, luciferase (One-Glo), 24 h
Chain of Nuclear receptor subfamily 1 group I member 2 (Rattus norvegicus) (Q9R1A7 whole entry, looked up): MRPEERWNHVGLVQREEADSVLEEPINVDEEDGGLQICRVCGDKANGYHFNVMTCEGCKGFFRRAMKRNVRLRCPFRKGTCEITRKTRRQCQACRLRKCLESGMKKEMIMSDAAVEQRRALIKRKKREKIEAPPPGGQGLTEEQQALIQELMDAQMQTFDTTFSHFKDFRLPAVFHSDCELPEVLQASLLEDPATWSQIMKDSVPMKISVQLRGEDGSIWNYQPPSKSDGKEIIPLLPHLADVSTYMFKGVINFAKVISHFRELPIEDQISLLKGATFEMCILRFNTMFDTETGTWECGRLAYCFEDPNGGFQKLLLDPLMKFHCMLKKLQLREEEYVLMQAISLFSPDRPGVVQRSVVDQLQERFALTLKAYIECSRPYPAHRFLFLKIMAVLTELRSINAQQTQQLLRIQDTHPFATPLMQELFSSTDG

[62] = qHTS assay for small molecule activators of the human pregnane X receptor (PXR) signaling pathway (AID 720659; call rule not given here; also: 0% is about no effect)

C[C@@H]1[C@H](O)[C@@H](C)/C=C/C=C/C=C/C=C/C=C/C=C/C=C/[C@H](O[C@@H]2O[C@H](C)[C@@H](O)[C@H](N)[C@@H]2O)C[C@@H]2O[C@](O)(C[C@@H](O)C[C@@H](O)[C@H](O)CC[C@@H](O)C[C@@H](O)CC(=O)O[C@H]1C)C[C@H](O)[C@H]2C(=O)O
1.61: Z-AUC ([4]; measured here: PEO4 Z-AUC)
inactive: Potency [1] | Potency [2] | Potency [3] | Z-AUC [4] 1.47 | activity, negative = inhibition [5] -1.42% | Potency [6] | Potency [7] | Potency [8] | Potency [9] | Potency [10] | Potency [11] | Potency [12] | Potency [13] | Potency [14] | Potency [15] | Potency [16] | Potency [17] | Potency [18] | Potency [19] | Potency [20] | Potency [21] | Potency [22] | Potency [23] | Potency [24] | Potency [25] | Potency [26] | Potency [27] | Potency [28] | Potency [29] | Potency [30] | Potency [31] | Potency [32] | Potency [33] | Potency [34] | Potency [35] | Potency [36] | Potency [37] | Potency [38] | Potency [39] | Potency [40] | Potency [41] | Potency [42] | Potency [43] | Potency [44] | Potency [45] | Potency [46] | Potency [47] | Potency [48] | Potency [49] | Potency [50] | Potency [51] | Potency [52] | Potency [53] | Potency [54] | Potency [55] | Potency [56] | Potency [57] | Potency [58] | Potency [59] | Potency [60] | max response [61] -0.988% | outcome [62]
1.65: Z-AUC ([4]; measured here: PEO1 parental Z-AUC)
